Inconclusive results are not listed. Activity calls are given as the source filed them. Rule for the calls, unless noted: active = hit-call score of the fitted dose curve at least 0.9, where 1 is the maximum; inactive = score below 0.9.
What was measured:
[1] = CEETOX_H295R_ESTRADIOL: CeeTox H295R High-throughput Steroidogenesis Assay for Estradiol (AID 2283440); details: actives raise or lower the signal;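 note: estradiol secreted into medium quantified by LC-MS/MS after dansyl derivatisation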
In short: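 H295R, 48 h forskolin (10 uM) prestim → 48 h compound, 0.1% DMSO final. Estradiol in medium: MTBE extraction, dansyl chloride derivatization, LC-MS/MS. Fit bidirectional vs DMSO baseline; MTT viability in same wells.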

[2] = CEETOX_H295R_ESTRONE: CeeTox H295R High-throughput Steroidogenesis Assay for Estrone (AID 2283441); details: actives raise or lower the signal;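 note: estrone secreted into medium measured by LC-MS/MS after dansyl derivatization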
In short: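 H295R cells; 48 h forskolin (10 uM) prestimulation; 48 h compound exposure, 0.1% DMSO final. Medium estrone: MTBE extraction, dansyl derivatization, HPLC-MS/MS. Bidirectional fit vs DMSO.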

[3] = target: Retinoic acid receptor RXR-alpha (Homo sapiens) (UniProt P19793); test: OT_NURR1_NURR1RXRa_0480: Odyssey Thera (OT) 8-hour HEK293T Protein Complementation Assay for Nurr1/retinoid X receptor (RXR) (AID 2283385; active = hit-call score of the fitted dose curve at least 0.9, where 1 is the maximum)
Chain of Retinoic acid receptor RXR-alpha (Homo sapiens) (P19793 whole entry, looked up, the tested form may be a part): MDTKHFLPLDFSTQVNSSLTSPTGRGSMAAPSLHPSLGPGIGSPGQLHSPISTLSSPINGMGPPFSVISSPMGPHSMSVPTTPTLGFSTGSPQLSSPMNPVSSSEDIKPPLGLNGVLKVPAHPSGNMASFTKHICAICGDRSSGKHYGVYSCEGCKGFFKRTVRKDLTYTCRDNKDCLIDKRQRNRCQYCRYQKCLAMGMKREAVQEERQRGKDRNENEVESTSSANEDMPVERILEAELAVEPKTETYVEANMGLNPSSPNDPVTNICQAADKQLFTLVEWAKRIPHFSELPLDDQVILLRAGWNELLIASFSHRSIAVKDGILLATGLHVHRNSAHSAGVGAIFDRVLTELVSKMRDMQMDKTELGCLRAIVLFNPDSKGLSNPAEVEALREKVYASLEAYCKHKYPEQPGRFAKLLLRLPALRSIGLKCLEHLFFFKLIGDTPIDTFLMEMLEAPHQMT
In short: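 HEK293T cells expressing Nurr1 and RXRα fused to reporter fragments were dosed with compound for 8 hours. Complex formation was read as fluorescence intensity and analysed as gain of signal against DMSO as baseline.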

[4] = target: Retinoic acid receptor RXR-alpha (Homo sapiens) (UniProt P19793); test: OT_NURR1_NURR1RXRa_1440: Odyssey Thera (OT) 24-hour HEK293T Protein Complementation Assay for Nurr1/retinoid X receptor (RXR) (AID 2283386; active = hit-call score of the fitted dose curve at least 0.9, where 1 is the maximum)
In short: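 HEK293T cells were dosed with compound and read 24 h later by fluorescence intensity in a protein-fragment complementation format, where Nurr1–RXRα interaction reconstitutes a split reporter. Activity was fitted as gain of signal relative to DMSO baseline.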

[5] = CEETOX_H295R_11DCORT: CeeTox H295R High-throughput Steroidogenesis Assay for 11-Deoxycortisol (11DCORT) (AID 2283432); details: actives raise or lower the signal
In short: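 Steroidogenesis in human H295R cells: 48 h chemical exposure after forskolin priming, 11-deoxycortisol measured by LC-MS/MS.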

[6] = CEETOX_H295R_OHPREG: CeeTox H295R High-throughput Steroidogenesis Assay for OH-Pregnenolone (OHPREG) (AID 2283434); details: actives raise or lower the signal
In short: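 Hormone levels in spent medium were measured by tandem mass spectrometry following liquid-liquid extraction. Cells (H295R) had been forskolin-stimulated (10 uM, 48 h) before a 48 h chemical exposure at 0.1% DMSO, with activity fitted in both directions against DMSO.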

[7] = CEETOX_H295R_OHPROG: CeeTox H295R High-throughput Steroidogenesis Assay for OH-Progesterone (OHPROG) (AID 2283435); details: actives raise or lower the signal
In short: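 H295R human adrenal cells were prestimulated 48 h with 10 uM forskolin, then exposed 48 h to test chemical (0.1% DMSO final). 17alpha-hydroxyprogesterone in medium was measured by HPLC-MS/MS after MTBE extraction; bidirectional fitting vs DMSO.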

[8] = CEETOX_H295R_CORTIC: CeeTox H295R High-throughput Steroidogenesis Assay for Corticosterone (CORTIC) (AID 2283437); details: actives raise or lower the signal;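 note: corticosterone secreted into medium quantified by mass spectrometry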
In short: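 Corticosterone secreted into medium is measured by reverse-phase HPLC with tandem MS following liquid-liquid extraction. Cells are forskolin-stimulated (10 uM, 48 h) before 48 h test exposure; activity fitted in both directions against DMSO.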

[9] = CEETOX_H295R_CORTISOL: CeeTox H295R High-throughput Steroidogenesis Assay for Cortisol (AID 2283438); details: actives raise or lower the signal;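 note: cortisol secreted into medium quantified by LC-MS/MS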
In short: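 H295R human adrenal cells were prestimulated 48 h with 10 uM forskolin, then exposed 48 h to test chemical (0.1% DMSO final). Medium cortisol was quantified by HPLC-MS/MS after MTBE extraction; bidirectional fitting relative to DMSO baseline.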

[10] = CEETOX_H295R_DOC: CeeTox H295R High-throughput Steroidogenesis Assay for DOC (AID 2283439); details: actives raise or lower the signal
In short: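 H295R adrenal cells prestimulated 48 h with 10 uM forskolin, then exposed 48 h to test chemical (0.1% DMSO final). Medium 11-deoxycorticosterone extracted with MTBE, quantified by HPLC-MS/MS; bidirectional fit versus DMSO baseline; MTT viability in same wells.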

[11] = CEETOX_H295R_PROG: CeeTox H295R High-throughput Steroidogenesis Assay for Progesterone (PROG) (AID 2283442); details: actives raise or lower the signal;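 for AC50: human H295R adrenal cells primed with 10 µM forskolin before dosing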
In short: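 Progesterone read-out: HPLC-MS/MS on MTBE extracts of conditioned medium after 48 h chemical exposure of forskolin-primed (10 uM, 48 h) H295R cells. Gain or loss of signal was fitted relative to DMSO baseline.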

[12] = read-out: Tumor necrosis factor receptor superfamily member 6 (Homo sapiens) (UniProt P25445); test: LTEA_HepaRG_FAS: Life Technologies and Expression Analysis (LTEA) Assay for Fas cell surface death receptor (FAS) using HepaRG (AID 2283447); details: mRNA level, 48 h; actives raise or lower the signal
In short: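 FAS transcript level was measured by TaqMan qRT-PCR against three housekeeping genes after 48 h chemical exposure. Cells were HepaRG, 0.5% DMSO vehicle, with a top concentration of 100 uM and half-log dilutions over eight points, in duplicate.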

[13] = read-out: Fatty acid synthase (Homo sapiens) (UniProt P49327); test: LTEA_HepaRG_FASN: Life Technologies and Expression Analysis (LTEA) Assay for Fatty Acid Synthase (FASN) using HepaRG (AID 2283448); details: mRNA level, 48 h; actives raise or lower the signal
In short: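 Differentiated human HepaRG cells were exposed for 48 h in serum-free induction medium to eight half-log concentrations up to 100 uM in 0.5% DMSO, in duplicate. FASN mRNA was quantified by TaqMan qRT-PCR, normalized to ACTB/GAPDH/POLR2A, and fitted bidirectionally against DMSO.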

[14] = read-out: Cyclin D2 (CCND2), CCND2 (gene 894); test: LTEA_HepaRG_CCND2: Life Technologies and Expression Analysis (LTEA) Assay for Cyclin D2 (CCND2) using HepaRG (AID 2283449); details: mRNA level, 48 h; actives raise or lower the signal
In short: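 Read-out is CCND2 mRNA level measured by qRT-PCR in human HepaRG liver cells and normalised to three housekeeping genes. Chemicals were applied for 48 h at up to 100 uM, with gain or loss fitted relative to 0.5% DMSO.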

[15] = read-out: Cyclin Dependent Kinase Inhibitor 1A (CDKN1A), CDKN1A (gene 1026); test: LTEA_HepaRG_CDKN1A: Life Technologies and Expression Analysis (LTEA) Assay for Cyclin Dependent Kinase Inhibitor 1A (CDKN1A) using HepaRG (AID 2283450); details: mRNA level, 48 h; actives raise or lower the signal
In short: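 HepaRG, 48 h dosing, 8-pt half-log series from 100 uM top, 0.5% DMSO vehicle, duplicates. Readout: TaqMan qRT-PCR of CDKN1A transcript, housekeeping-normalized (ACTB, GAPDH, POLR2A). Up/down curve fit relative to DMSO.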

[16] = read-out: Cyclin D1 (CCND1), CCND1 (gene 595); test: LTEA_HepaRG_CCND1: Life Technologies and Expression Analysis (LTEA) Assay for Cyclin D1 (CCND1) using HepaRG (AID 2283451); details: mRNA level, 48 h; actives raise or lower the signal;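 for AC50: TaqMan qRT-PCR transcript level normalised to ACTB GAPDH and POLR2A housekeeping genes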
In short: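 qRT-PCR (Fluidigm 96.96 array) read-out of transcript level, housekeeping-normalized (ACTB/GAPDH/POLR2A). HepaRG cells, 48 h chemical exposure, 8-point half-log series from 100 uM, 0.5% DMSO vehicle; gain or loss relative to DMSO baseline.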

[17] = target: Peroxisome proliferator-activated receptor gamma (Homo sapiens) (UniProt P37231); test: OT_PPARg_PPARgSRC1_0480: Odyssey Thera (OT) 8-hour Protein-Complementation Assay for Peroxisome Proliferator-activated Receptor Gamma / SRC-1 Co-activator (AID 2283387; active = hit-call score of the fitted dose curve at least 0.9, where 1 is the maximum;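 note: nuclear to cytoplasmic split Venus YFP fluorescence ratio reporting PPARg SRC-1 interaction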)
Chain of Peroxisome proliferator-activated receptor gamma (Homo sapiens) (P37231 whole entry, looked up, the tested form may be a part): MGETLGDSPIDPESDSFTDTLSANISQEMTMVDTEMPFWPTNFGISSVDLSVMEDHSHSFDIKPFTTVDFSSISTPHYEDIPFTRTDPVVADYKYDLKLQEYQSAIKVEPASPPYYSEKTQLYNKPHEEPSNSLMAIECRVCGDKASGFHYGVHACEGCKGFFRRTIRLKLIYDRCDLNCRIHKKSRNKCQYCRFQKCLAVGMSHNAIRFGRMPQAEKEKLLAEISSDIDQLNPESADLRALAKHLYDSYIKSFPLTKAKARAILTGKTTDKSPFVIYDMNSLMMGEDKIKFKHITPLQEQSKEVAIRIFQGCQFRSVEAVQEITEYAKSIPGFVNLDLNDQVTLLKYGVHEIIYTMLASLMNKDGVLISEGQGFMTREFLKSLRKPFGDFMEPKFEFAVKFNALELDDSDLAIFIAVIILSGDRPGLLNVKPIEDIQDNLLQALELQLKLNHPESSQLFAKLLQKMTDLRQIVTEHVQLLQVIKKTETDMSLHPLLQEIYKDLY
In short: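 Split-YFP (IFP1/IFP2) PPARg/SRC-1 reporter, HEK293T, 37 °C, 5% CO2; 8 h compound; formaldehyde fix + Draq5; high-content imaging, N/C ratio, ≥350 cells/image, positive direction vs DMSO.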

[18] = target: Peroxisome proliferator-activated receptor gamma (Homo sapiens) (UniProt P37231); test: OT_PPARg_PPARgSRC1_1440: Odyssey Thera (OT) 24-hour Protein-Complementation Assay for Peroxisome Proliferator-activated Receptor Gamma/ SRC-1 Co-activator (AID 2283388; active = hit-call score of the fitted dose curve at least 0.9, where 1 is the maximum;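 note: nuclear to cytoplasmic ratio of reconstituted Venus YFP fluorescence in fixed imaged cells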)
In short: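 Readout: nuclear-to-cytoplasmic 488 nm fluorescence ratio, ≥350 cells per image, 8 images per well, after 24 h compound exposure of HEK293T expressing PPARg/SRC-1 split-YFP fusions. Activity fitted in positive direction against DMSO.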

[19] = read-out: catalase (CAT), CAT (gene 847); test: LTEA_HepaRG_CAT: Life Technologies and Expression Analysis (LTEA) Assay for catalase (CAT) using HepaRG (AID 2283452); details: mRNA level, 48 h; actives raise or lower the signal
In short: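 Expression of CAT was quantified by TaqMan qRT-PCR with ACTB/GAPDH/POLR2A normalization after 48 h chemical exposure of HepaRG. Eight-point half-log series, top 100 uM, in 0.5% DMSO; gain or loss fitted against vehicle.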

Measured: AC50

Chain of Fatty acid synthase (Homo sapiens) (P49327 whole entry, looked up): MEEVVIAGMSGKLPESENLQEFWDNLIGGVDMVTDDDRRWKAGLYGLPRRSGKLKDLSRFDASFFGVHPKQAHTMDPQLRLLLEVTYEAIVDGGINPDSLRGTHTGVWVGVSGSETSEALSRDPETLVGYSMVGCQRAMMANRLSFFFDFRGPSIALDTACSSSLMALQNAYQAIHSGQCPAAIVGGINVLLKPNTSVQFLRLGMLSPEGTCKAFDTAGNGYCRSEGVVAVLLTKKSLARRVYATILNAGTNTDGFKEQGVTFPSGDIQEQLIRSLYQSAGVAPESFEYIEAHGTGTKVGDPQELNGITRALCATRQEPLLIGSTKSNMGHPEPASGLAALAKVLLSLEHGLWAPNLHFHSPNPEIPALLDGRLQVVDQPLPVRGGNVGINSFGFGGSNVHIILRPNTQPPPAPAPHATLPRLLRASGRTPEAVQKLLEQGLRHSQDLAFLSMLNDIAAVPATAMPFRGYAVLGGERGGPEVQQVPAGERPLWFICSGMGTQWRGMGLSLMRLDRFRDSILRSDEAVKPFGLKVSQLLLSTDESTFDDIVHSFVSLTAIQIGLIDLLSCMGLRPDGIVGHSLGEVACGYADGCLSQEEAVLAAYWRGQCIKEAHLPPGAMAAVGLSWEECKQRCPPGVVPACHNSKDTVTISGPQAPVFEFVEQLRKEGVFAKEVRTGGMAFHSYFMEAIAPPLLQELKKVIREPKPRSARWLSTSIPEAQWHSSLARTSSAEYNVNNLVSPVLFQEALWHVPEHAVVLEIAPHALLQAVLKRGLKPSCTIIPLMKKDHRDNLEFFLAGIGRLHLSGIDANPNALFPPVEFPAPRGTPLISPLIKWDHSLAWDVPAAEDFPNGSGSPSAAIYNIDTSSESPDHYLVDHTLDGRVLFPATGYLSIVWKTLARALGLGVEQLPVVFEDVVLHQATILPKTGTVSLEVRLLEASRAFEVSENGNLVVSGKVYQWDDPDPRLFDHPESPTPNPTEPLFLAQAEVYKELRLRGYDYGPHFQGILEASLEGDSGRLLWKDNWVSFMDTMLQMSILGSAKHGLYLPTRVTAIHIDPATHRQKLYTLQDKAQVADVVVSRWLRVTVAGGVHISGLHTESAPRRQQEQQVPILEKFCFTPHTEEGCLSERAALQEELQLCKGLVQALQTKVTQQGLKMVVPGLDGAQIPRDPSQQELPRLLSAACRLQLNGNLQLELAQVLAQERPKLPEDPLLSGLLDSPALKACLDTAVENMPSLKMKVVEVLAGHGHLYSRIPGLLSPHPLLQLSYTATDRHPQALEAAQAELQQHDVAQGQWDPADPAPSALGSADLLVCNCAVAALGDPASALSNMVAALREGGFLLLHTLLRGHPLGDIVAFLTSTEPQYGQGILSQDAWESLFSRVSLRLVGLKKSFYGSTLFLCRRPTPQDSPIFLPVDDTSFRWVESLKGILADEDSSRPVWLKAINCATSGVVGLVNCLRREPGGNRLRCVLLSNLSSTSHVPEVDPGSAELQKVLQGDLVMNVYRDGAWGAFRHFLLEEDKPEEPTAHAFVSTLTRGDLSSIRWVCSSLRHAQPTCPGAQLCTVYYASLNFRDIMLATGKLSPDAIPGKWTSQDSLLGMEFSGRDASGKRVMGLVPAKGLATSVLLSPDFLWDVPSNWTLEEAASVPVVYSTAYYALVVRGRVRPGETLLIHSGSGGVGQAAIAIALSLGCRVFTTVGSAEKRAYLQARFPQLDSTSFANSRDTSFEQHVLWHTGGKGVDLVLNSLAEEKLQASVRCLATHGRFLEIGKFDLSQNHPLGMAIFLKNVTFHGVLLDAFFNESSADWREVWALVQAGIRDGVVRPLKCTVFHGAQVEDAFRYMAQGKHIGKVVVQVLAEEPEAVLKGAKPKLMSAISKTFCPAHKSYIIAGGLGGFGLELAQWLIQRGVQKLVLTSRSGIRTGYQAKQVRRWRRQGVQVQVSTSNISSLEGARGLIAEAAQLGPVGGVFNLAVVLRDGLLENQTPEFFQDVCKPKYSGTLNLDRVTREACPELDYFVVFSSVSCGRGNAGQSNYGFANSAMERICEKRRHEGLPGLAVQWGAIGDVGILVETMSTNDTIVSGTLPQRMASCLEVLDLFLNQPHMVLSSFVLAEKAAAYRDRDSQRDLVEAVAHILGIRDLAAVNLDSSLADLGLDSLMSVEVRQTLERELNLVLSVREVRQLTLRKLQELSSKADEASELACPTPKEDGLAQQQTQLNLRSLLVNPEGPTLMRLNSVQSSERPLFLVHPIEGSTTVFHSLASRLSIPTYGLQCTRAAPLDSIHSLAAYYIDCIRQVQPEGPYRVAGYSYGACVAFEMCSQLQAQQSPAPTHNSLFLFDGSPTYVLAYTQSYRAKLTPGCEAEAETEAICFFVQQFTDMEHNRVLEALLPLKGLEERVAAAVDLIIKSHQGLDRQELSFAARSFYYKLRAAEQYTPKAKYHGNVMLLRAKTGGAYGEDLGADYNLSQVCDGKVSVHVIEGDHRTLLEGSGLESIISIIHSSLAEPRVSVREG

CSc1nc(NC(C)C)nc(NC(C)C)n1
inactive: [1]
active: [2] 2.54 µM

CNC(=O)ON=C(SC)C(=O)N(C)C
inactive: [1] | [2]

CSc1nnc(C(C)(C)C)c(=O)n1N
not listed: [1] | [2] | [17] | [18] | [19]
inactive: all other assays above

CC(C)=CC1C(C(=O)OCN2C(=O)C3=C(CCCC3)C2=O)C1(C)C (stereo unspecified)
inactive: [3] | [4] | [17] | [18] | [12] | [13] | [15] | [16]

CSC1=N[C@@](C)(c2ccccc2)C(=O)N1Nc1ccccc1
inactive: [3] | [4] | [17] | [18] | [14]
active: [12] 77.8 µM | [13] 66.1 µM | [15] 28.2 µM | [16] 50 µM | [19] 32.7 µM

Cc1nn(-c2cc(NS(C)(=O)=O)c(Cl)cc2Cl)c(=O)n1C(F)F
inactive: [4] | [17] | [18] | [12] | [13] | [15] | [16] | [19]

CCCOc1nn(C(=O)NS(=O)(=O)c2ccccc2C(=O)OC)c(=O)n1C
inactive: [3] | [4] | [17] | [18] | [12] | [13] | [15] | [16] | [19]
active: [14] 67.7 µM

CC(Oc1cccc(Cl)c1)C(=O)O (stereo unspecified)
inactive: [3] | [4] | [17] | [18] | [12] | [13] | [15] | [16] | [19]

CCC(=NOC/C=C/Cl)C1=C(O)CC(C2CCOCC2)CC1=O (stereo unspecified)
active: [16] 0.414 µM
inactive: [3] | [4] | [17] | [18] | [12] | [13] | [15]

O=C(O)c1cc(Oc2ccc(C(F)(F)F)cc2Cl)ccc1[N+](=O)[O-]
not listed: [1] | [2] | [3] | [4] | [19]
inactive: all other assays above

CCCCOC(=O)c1ccccc1C(=O)O
inactive: [3] | [4] | [17] | [18] | [12] | [13] | [14] | [15] | [16] | [19]

COc1cc(OC)nc(Sc2cccc(Cl)c2C(=O)O)n1
inactive: [3] | [4] | [17] | [18] | [12] | [13] | [15] | [16] | [19]

CC(C1CC1)C(O)(Cn1cncn1)c1ccc(Cl)cc1 (stereo unspecified)
active: [6] 4.38 µM | [7] 3.21 µM | [11] 2.23 µM
inactive: [3] | [17] | [18] | [12] | [13] | [14] | [15] | [16] | [19]

CCc1cccc(CC)c1N(COC)C(=O)CCl
inactive: [3] | [17] | [18] | [12] | [13] | [14] | [15] | [16] | [19]
active: [4] 714 nM

N#CSCSC#N
active: [13] 64.6 µM | [19] 74.9 µM
inactive: [17] | [18] | [12] | [14] | [15] | [16]

COP(=O)(OC)C(O)C(Cl)(Cl)Cl (stereo unspecified)
inactive: [3] | [4] | [17] | [18] | [12] | [13] | [15] | [16]

CCOP(=O)(SC(C)CC)N1CCSC1=O (stereo unspecified)
inactive: [3] | [4] | [17] | [18] | [12] | [13] | [15] | [16] | [19]

CC(C)[C@H](C(=O)O[C@H](C#N)c1cccc(Oc2ccccc2)c1)c1ccc(Cl)cc1
inactive: [4] | [17] | [18] | [12] | [13] | [14] | [15] | [16] | [19]

CCc1cnc(C2=NC(C)(C(C)C)C(=O)N2)c(C(=O)O)c1 (stereo unspecified)
inactive: [4] | [17] | [18] | [12] | [13] | [14] | [15] | [16]

CC[C@H](C)[C@H]1O[C@]2(C=C[C@@H]1C)C[C@@H]1C[C@@H](C/C=C(\C)[C@@H](O[C@H]3C[C@H](OC)[C@@H](O[C@H]4C[C@H](OC)[C@@H](NC)[C@H](C)O4)[C@H](C)O3)[C@@H](C)/C=C/C=C3\CO[C@@H]4[C@H](O)C(C)=C[C@@H](C(=O)O1)[C@]34O)O2
active: [13] 16.4 µM | [16] 87.5 µM
inactive: [4] | [17] | [18] | [12] | [14] | [15]

CC(=NC#N)N(C)Cc1ccc(Cl)nc1
inactive: [3] | [4] | [17] | [18] | [12] | [13] | [14] | [15] | [16] | [19]

From PubChem BioAssay (EPA / NIEHS)
